Among all 310,000 compounds or so, about 17,000 (5.5%) were called active. Another 11% or so got no clear call; they are omitted. For the sample, actives were picked, then their nearest neighbours and some compounds at random. Values without a mark were called inactive. The call rests on the fitted dose curve; in most records, active means well fitted inhibition curve with a large enough effect; inconclusive means small, poorly fitted or top-dose-only effect, or effect the other way; inactive means no such curve, though single readings can be large or run the other way.
target: Nuclear receptor ROR-gamma (Mus musculus) (UniProt P51450); assay: qHTS for inhibitors of ROR gamma transcriptional activity; conditions: Drosophila S2 Gal4-RORgamma UAS-luciferase reporter, 20 h; series mostly up to 53.6 µM; activity change, negative = inhibition: at the top concentration; further: nearly all actives have a fitted effect of over 60% in size
In short: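 Drosophila S2 cells stably expressing Gal4-DBD/mouse RORγ fusion under metallothionein promoter plus UAS-luciferase; compound 1 h, then 700 uM CuSO4 induction for 20 h at ambient temperature; inhibition read as reduced luminescence.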
On the % scale 0 is the no-effect control and ±100 the full control effect; potency means the concentration at half of the fitted maximal effect.

Nuclear receptor ROR-gamma (Mus musculus), sequence (P51450 whole entry, looked up, the tested form may be a part): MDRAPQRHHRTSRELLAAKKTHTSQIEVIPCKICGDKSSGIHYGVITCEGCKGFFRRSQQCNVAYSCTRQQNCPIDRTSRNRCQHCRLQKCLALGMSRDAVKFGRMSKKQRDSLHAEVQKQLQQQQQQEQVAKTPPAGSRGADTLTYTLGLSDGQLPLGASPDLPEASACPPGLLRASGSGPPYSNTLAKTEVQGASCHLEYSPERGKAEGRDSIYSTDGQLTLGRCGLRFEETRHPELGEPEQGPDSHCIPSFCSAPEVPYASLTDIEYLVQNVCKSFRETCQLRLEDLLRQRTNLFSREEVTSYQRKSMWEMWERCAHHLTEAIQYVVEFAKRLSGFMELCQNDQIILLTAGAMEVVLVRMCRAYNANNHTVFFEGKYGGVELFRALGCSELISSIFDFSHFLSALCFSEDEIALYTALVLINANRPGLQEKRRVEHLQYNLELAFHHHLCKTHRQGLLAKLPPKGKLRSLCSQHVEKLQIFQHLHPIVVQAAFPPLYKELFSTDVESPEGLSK

| Compound | activity change, negative = inhibition | Potency |
| --- | --- | --- |
| CC1=CC(C)(C)Nc2ccc(OC(=O)C(Cc3ccccc3)N3C(=O)C4CCCCC4C3=O)cc21 (stereo not drawn) | -35.1% |  |
| COC(=O)c1ccc2c(=O)n(CCN3CCOCC3)c(SCC(=O)Nc3cccc(OC)c3)nc2c1 | 14.3% |  |
| COCCC(=O)N1CCC(Oc2ccc(C(=O)NCc3ccon3)cc2)CC1 | -0.109% |  |
| CCC(=O)c1cn(CCOc2ccccc2OC)c2ccccc12 | -12.4% [at 1.91 µM] |  |
| CSc1nc(-c2ccccc2)nc(C(Cl)Cl)n1 |  | 7.08 µM (active) |
| CCn1cc(S(=O)(=O)c2cccc(C)c2)c(=O)c2cc(F)c(N3CCN(C)CC3)cc21 | -6.95% |  |
| COC(=O)c1sc(=S)n(-c2ccccc2)c1N | 0.645% |  |
| COc1ccc(OCC(=O)Nc2ccc(N3CCC(C)CC3)cc2)cc1 | -21.7% |  |
| CCOC(=O)Cn1c(O)c(N=NC(=O)CNC(=O)Cc2ccccc2)c2ccccc21 | -18.1% |  |
| COC(=O)N(NC(=O)C(O)(C(C)C)C(C)C)c1ccccc1 | 14.2% |  |
| CCOc1ccc(NC(=O)CSc2nncn2C)cc1 | 6.27% |  |
| O=C(O)/C=C/C(=O)Nc1ccc(F)cc1F | 10.8% |  |
| Clc1ccc(CN2CCN(/N=C/c3cccnc3)CC2)cc1 | 30.9% |  |
| O=C(CCN1C(=O)C2C3CCC(C3)C2C1=O)Nc1ccc(Cl)cc1Cl (stereo not drawn) | 15% |  |
| Cc1ccc(C)c(S(=O)(=O)N2CCCOC2CNC(=O)C(=O)NC2CCCCC2)c1 (stereo not drawn) | -12.7% |  |
| CC(C)CC(=O)NC(=S)NNC(=O)c1cccc([N+](=O)[O-])c1 |  | 12.6 µM (active) |
| S=C(Nc1ccc(Br)cc1Cl)N1CCC2(CC1)OCCO2 | -25.8% |  |
| Cc1nn(C)c(Cl)c1CN1CCC(Oc2ccc(C(=O)N3CCCC3)cc2)CC1 | -28% |  |
| COCCNC(=S)N(CCc1c(C)[nH]c2ccc(C)cc12)Cc1cccnc1 | 5.98% |  |
| c1ccc(NCc2cccc3ccccc23)nc1 | 15.3% |  |
| C=CCNC(=S)NNC(=O)COc1c(Cl)cc(Cl)cc1Cl |  | 1.26 µM (active) |
| O=C(/C=C/c1ccco1)NC(=S)Nc1ccccc1Br |  | 11.2 µM (active) |
| COc1ccc(NC(=O)CCn2ccnc2)c(OC)c1 | -5.83% |  |
| CCN1CCN(c2sc(S(C)(=O)=O)nc2S(=O)(=O)c2ccc(Cl)cc2)CC1 | -11.5% |  |
| O=C(Nc1ccncc1)c1ccc([N+](=O)[O-])cc1Cl | -3.39% |  |
| Nc1ccccc1N | -35.5% |  |
| CCCc1nnc(NC(=O)CCC(=O)N2CCN(S(=O)(=O)c3ccc(OC)cc3)CC2)s1 | 12.7% |  |

| Compound | activity change, negative = inhibition | Potency |
| --- | --- | --- |
| O=C1C(=O)N(CC2COc3ccccc3O2)c2ccccc21 (stereo not drawn) | -0.423% |  |
| Cc1nc(NC(=O)c2ccc3c(c2)OCCO3)ccc1Br | -8.45% |  |
| COC(=O)Cc1cnc(NC(=O)CSc2nc(C(C)C)cc(=O)[nH]2)s1 | 9.69% |  |
| CCOc1cc(/C=C(/C#N)c2ccc(Cl)cc2)cc(Cl)c1OCC(=O)O |  | 0.891 µM (active) |
| Cc1nc(-c2ccc(F)cc2)c(CC(=O)N2CCN(S(=O)(=O)c3ccc(F)cc3)CC2)s1 | 33.3% |  |
| O=C(NCc1ccc2c(c1)OCO2)c1ccc2c(c1)C(=O)N(CC1CCCO1)C2=O (stereo not drawn) | 7.17% |  |
| O=C(COc1ccc(-n2cnnn2)cc1)Nc1ccccc1Cl | -8.26% |  |
| O=C(Nc1nc(-c2cccnc2)cs1)c1ccccc1F | 10.5% |  |
| O=C(N/N=C/c1ccc(OC(=O)c2ccccc2Cl)cc1)c1ccc(O)cc1 | -20.7% |  |
| C=CCn1c2ccccc2c2nnc(SC(CC)C(=O)Nc3nc(C)c(C(=O)OCC)s3)nc21 (stereo not drawn) | -6.1% |  |
| Cc1noc(C)c1CSCC(=O)N(CCC(C)C)c1c(N)n(Cc2ccccc2)c(=O)[nH]c1=O | -24.5% |  |
| CCCNC(=O)c1c(N)n(-c2ccc(S(N)(=O)=O)cc2)c2nc3ccccc3nc12 |  | 12.6 µM (active) |
| Cc1ccc(SC(C)C(=O)NCc2ccc(F)cc2)cc1 (stereo not drawn) | -34% |  |
| Cc1ccc(-c2csc(NC(=O)c3cnccn3)n2)cc1C |  | 2.24 µM (active) |
| COc1ccccc1-c1nnc(NC(=O)c2ccc3ncsc3c2)o1 |  | 0.501 µM (active) |
| COc1cc2c(C(=O)N(C)c3cc(Cl)ccc3OC)cn(C)c(=O)c2cc1OC | 18.1% |  |
| COc1ccc(NS(=O)(=O)c2ccc(Oc3c(C#N)cccc3C#N)cc2)cc1 |  | 7.94 µM (active) |
| COCCn1cnc2c1c(=O)n(CC(=O)NN)c(=O)n2Cc1ccccc1 | -27.2% |  |
| O=C(CSCc1ccccc1)Nc1ccccc1 | 9.06% |  |
| CC(C)c1ccc(N(C(=O)c2ccco2)C(C(=O)NC2CCCC2)c2cccnc2)cc1 (stereo not drawn) | 17.8% |  |
| Cc1ccccc1C(=O)NC(=S)NC1CC1 |  | 14.1 µM (active) |
| CC(C)Cn1c(=O)c2ccccc2n2c(CCC(=O)NCc3ccccn3)nnc12 | -7.08% |  |
| CCCn1nnnc1NC(=O)COc1ccc(Cl)cc1C |  | 0.891 µM (active) |
| COc1cccc(NC(=O)CCc2nnc3ccc(N4CCC(C)CC4)nn23)c1 | -0.897% |  |
| O=S(=O)(NCCc1ccc(Cl)cc1)c1cccs1 | 23.7% |  |
| COc1cccc(-c2nc3n(n2)C(c2ccccc2Cl)C(C(N)=O)=C(C)N3)c1 (stereo not drawn) | 10.2% |  |

Source: PubChem BioAssay AID2551 (National Center for Advancing Translational Sciences (NCATS), 2010)
